Consider 18 compounds from PubChem BioAssay (NCATS).

Unmarked numbers belong to inactive results. For some assays here: Potency and affinity values are given separately. The source made the active and inactive calls.

The conditions of test [1]: Ebola virus entry assay, green fluorescence channel.
For test [2] the following is noted: Ebola virus entry assay, blue channel fluorescence.
For test [3] the following is noted: Ebola virus entry assay, green fluorescence channel. This is another data set of the same source.
The conditions of test [4]: Ebola virus entry assay, ratio channel readout.
For test [5] the following is noted: Ebola virus entry assay, blue channel fluorescence. This is another data set of the same source.
The conditions of test [6]: Ebola virus entry assay, ratio channel.
The conditions of test [7]: Ebola virus entry assay, green channel fluorescence.
For test [8] the following is noted: Ebola virus entry assay, reporter ratio channel.
The conditions of test [9]: Ebola virus entry assay, blue channel (ratio component).
The conditions of test [10]: Ebola virus entry assay, blue channel fluorescence. This is another data set of the same source.
[11] abbreviates: AC50: Channel type: primary unless noted, outcome: Channel type: primary unless noted.
For efficacy in this document: 0% is about no effect.

The AC50 is the concentration giving half of the maximal activity seen. With `Clc1ccc(C(c2ccccc2Cl)C(Cl)Cl)cc1` (stereo not drawn), the efficacy in test [1] was -31.8%. In addition, the outcome in [2], in test [3], in test [4] and in test [7] was inactive. In addition, the AC50 in test [5] is 31.6 µM (active); in test [6], 22.4 µM (active); in test [8] (setting [11]) it was 22.4 µM (active).

Turning to `CCC(C)n1ncn(-c2ccc(N3CCN(c4ccc(OC[C@H]5CO[C@](Cn6cncn6)(c6ccc(Cl)cc6Cl)O5)cc4)CC3)cc2)c1=O` (stereo partly drawn), the efficacy in test [1] is 13.1%. Further, the AC50 in [2] was 5.01 µM (active); in [4] it was 2 µM (active). Also, the compound was classed as inactive in [3], in test [5], in test [6], in test [7], in test [8] (setting [11]) and in [9].

Take `C=C(CC)C(=O)c1ccc(OCC(=O)O)c(Cl)c1Cl`: in [1], the efficacy is 39.8%. The outcome in [2], in test [3], in [4] and in test [7] was inactive. Moreover, the half-maximal activity concentration (AC50) is 14.1 µM (active) in [5], 15.8 µM (active) in [6] and 15.8 µM (active) in [8] (setting [11]).

For `CCOC(=O)C1=C(C)NC(C)=C(C(=O)OC)C1c1cccc(Cl)c1Cl` (stereo not drawn), the efficacy in test [1] was 20.7%. Further, the compound was called inactive in [2], in test [3], in test [4], in [5], in test [6] and in test [7]. Further, the outcome in test [8] (setting [11]) and in [9] was inactive.

In the case of `CN1CCC[C@@H]1Cc1c[nH]c2ccc(CCS(=O)(=O)c3ccccc3)cc12`, in [1], the efficacy was 20.7%. The result in test [2], in test [3], in [4] and in test [7] was inactive. The half-maximal activity concentration (AC50) in [5], in [6] and in [8] (setting [11]) was 25.1 µM (active) each time.

On to `Cc1cn([C@H]2C[C@H](N=[N+]=[N-])[C@@H](CO)O2)c(=O)[nH]c1=O`, for which the efficacy in test [1] was 17%. The compound was classed as inactive in test [2], in [3], in [4], in [5], in [6] and in test [7]. Also, the outcome in [8] (setting [11]) and in test [9] was inactive.

For the compound `CC(=O)Oc1ccccc1C(=O)Nc1ncc([N+](=O)[O-])s1`, in test [1], the efficacy was 16.8%. Besides, the result in [2], in test [3], in [4], in test [5], in test [6] and in test [7] was inactive. In addition, the outcome in test [8] (setting [11]) was inactive.

For `Cc1cn([C@H]2C=C[C@@H](CO)O2)c(=O)[nH]c1=O`, the efficacy in test [1] is 10.9%. Further, the outcome in test [2], in test [3], in test [4], in test [5], in [6] and in test [7] was inactive. Also, the compound was called inactive in [10], in test [8] (setting [11]) and in [9].

For `CC1(C)S[C@@H]2[C@H](NC(=O)Cc3ccccc3)C(=O)N2[C@H]1C(=O)O` (tested in a mixture with another compound), in test [1], the efficacy was -23.1%. Besides, the call in test [2], in [3], in [4], in test [5], in test [6] and in test [7] was inactive. For the same compound, the outcome in test [10], in test [8] (setting [11]) and in test [9] was inactive.

With `Cc1ccc(S(=O)(=O)NC(=O)NN2CC3CCCC3C2)cc1` (stereo not drawn), the efficacy in test [1] is -32.1%. The compound was called inactive in test [2], in [3], in [4], in test [5], in test [6] and in test [7]. The outcome in [8] (setting [11]) and in test [9] was inactive.

For the compound `O=C1Nc2ccc(Cl)cc2[C@@](C#CC2CC2)(C(F)(F)F)O1`, the efficacy in test [1] is -11.3%. For the same compound, the result in [2], in [3], in test [4] and in test [7] was inactive. Further, the half-maximal activity concentration (AC50) in [5] is 17.8 µM (active); in [6], 22.4 µM (active); in test [8] (setting [11]) it was 22.4 µM (active).

Take `Nc1nc(F)nc2c1ncn2[C@@H]1O[C@H](CO)[C@@H](O)[C@@H]1O`: in test [1], the efficacy was 16.7%. Besides, the compound was called inactive in [2], in test [3], in test [4], in test [5], in [6] and in test [7]. Also, the compound was called inactive in [10], in test [8] (setting [11]) and in [9].

Regarding `CCOC(=O)C1(c2ccccc2)CCN(CCC(C#N)(c2ccccc2)c2ccccc2)CC1`, the efficacy in test [1] was -34.7%. Moreover, the compound was classed as inactive in [2], in test [3], in test [4] and in test [7]. Besides, the half-maximal activity concentration (AC50) is 14.1 µM (active) in test [5], 10 µM (active) in [6] and 10 µM (active) in [8] (setting [11]).

Regarding `C[n+]1ccccc1/C=N/O`, in test [1], the efficacy is -22%. Also, the result in test [2], in test [3], in test [4], in test [5], in [6] and in test [7] was inactive. Besides, the outcome in test [10], in [8] (setting [11]) and in test [9] was inactive.

As to `CCOc1ccc2ccccc2c1C(=O)N[C@@H]1C(=O)N2[C@@H]1SC(C)(C)[C@@H]2C(=O)O`, the efficacy in test [1] was 20.5%. The outcome in test [2], in [3], in [4], in [5], in test [6] and in test [7] was inactive. Further, the outcome in [10], in [8] (setting [11]) and in test [9] was inactive.

For `CC(=O)[C@]1(O)Cc2c(O)c3c(c(O)c2[C@@H](O[C@H]2C[C@H](N)[C@H](O)[C@H](C)O2)C1)C(=O)c1ccccc1C3=O`, in test [1], the efficacy was 27.8%. For the same compound, the compound was classed as inactive in test [2], in test [3], in test [4] and in test [7]. Besides, the AC50 in test [5] is 14.1 µM (active); in [6], 12.6 µM (active); in test [8] (setting [11]), 12.6 µM (active).

On to `COC1=CC(=O)C[C@@H](C)[C@]12Oc1c(Cl)c(OC)cc(OC)c1C2=O`, for which, in test [1], the efficacy was 30%. Besides, the result in [2], in [3], in test [4], in [5], in test [6] and in test [10] was inactive. Also, the outcome in test [8] (Channel type: confirmation) and in test [8] (Channel type: primary) was inactive.

With `COc1cc(NC(C)CCCN)c2ncccc2c1` (stereo not drawn), the efficacy in [1] was -153%. The compound was classed as inactive in test [2], in test [3] and in test [4]. Besides, the AC50 in test [5] is 5.01 µM (active); in test [6], 3.55 µM (active); in test [8] (setting [11]), 3.55 µM (active).
